# Assay outcomes as filed in PubChem BioAssay.
# Sampled rows, rich in hits. Any-hit rate of the full collection: about 1.6%.
# dFosB act-1: activators of mouse delta FosB homodimer; activation, % at 25 µM; 0.99% of 340,000 active; P13346; purified delta FosB, TAMRA-CDK5 oligo fluorescence polarization; percent of positive-control signal above neutral wells; AID 493131;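 active = mean activation above about 17%, with every replicate also reaching it, limit read from the data, passing the limit was not always enough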
# Beta2AR agonist: human beta-2 adrenergic receptor agonism by FAP; Am2.2-beta2AR cells, FAP receptor internalization, flow cytometry; 0.43% of 340,000 active; response, % (concentration not given with the values);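 active = response above a set limit, near 3 SD of response in nonfluorescent compounds, cut at about 42% in these data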
# Target sequence (P07550 whole entry, looked up): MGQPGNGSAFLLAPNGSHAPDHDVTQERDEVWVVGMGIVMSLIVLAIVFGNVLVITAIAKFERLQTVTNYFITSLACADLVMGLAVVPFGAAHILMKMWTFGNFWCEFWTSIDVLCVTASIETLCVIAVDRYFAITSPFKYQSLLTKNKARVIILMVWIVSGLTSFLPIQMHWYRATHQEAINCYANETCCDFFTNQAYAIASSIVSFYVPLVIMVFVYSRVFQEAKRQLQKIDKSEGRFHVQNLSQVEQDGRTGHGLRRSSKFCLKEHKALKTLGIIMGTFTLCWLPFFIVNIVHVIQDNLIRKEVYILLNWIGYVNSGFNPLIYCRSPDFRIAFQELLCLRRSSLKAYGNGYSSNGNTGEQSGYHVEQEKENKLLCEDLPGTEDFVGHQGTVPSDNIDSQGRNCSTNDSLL
# Dyrk1A ADPGlo: inhibitors of rat Dyrk1A kinase; Q63470; ADP-Glo luminescence, NFATc1 peptide; inhibition, % at 12.5 µM; 0.43% of 310,000 active; in the data active = inhibition above about 50%;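 also: plate controls were vehicle with enzyme for no effect and no enzyme for full effect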
# Bfl-1 A1 inh: inhibitors of the anti-apoptotic protein A1, read as caspase activation | MEF A1-2A-BIM cells, Caspase-Glo 3/7 luminescence, 3 h; percent of clofoctol response, vehicle zero | caspase activation, % (concentration not given with the values) | 0.066% of 330,000 active | AID 2462;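 active = over half of replicate activation scores above 10%, or exactly half above 10 with the replicate mean above 10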
# dFosB act-2: enhances mouse delta FosB homodimer binding to DNA; activation, % at 24.9 µM; shares compounds with dFosB act-1; purified delta FosB, TAMRA-CDK5 oligo fluorescence polarization; normalised: neutral wells 0, positive control 100; 2,400 tested, under 10 active;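 active = highest replicate activation at or above 34% and every replicate reaching that threshold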;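 also: higher polarization means more probe DNA bound by delta FosB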
# Starred values were filed as active, the others as inactive; ? = inconclusive; . = not tested or not shown.
SMILES,dFosB act-1,Beta2AR agonist,Dyrk1A ADPGlo,Bfl-1 A1 inh,dFosB act-2
Cc1cc(/C=C(\C#N)C(=O)NCCc2c[nH]c3ccccc23)c(C)n1C,-5,1,17,0,.
C=CCC1C=C(C)CC(CC=C)N1 (stereo not drawn),2,3,-1,-1,.
COc1cccc(N2C(=O)CC(NNC(=O)c3cccs3)C2=O)c1 (stereo not drawn),-1,5,1,-1,.
Cc1ccc(CCNC(=O)c2cc(-c3ccncc3)nc3ccc(S(=O)(=O)N4CCOCC4)cc23)cc1,30*,17,1,6.4*,2
O=C(N/N=C/c1ccncc1)c1ccc(NC(=O)c2cccc(Cl)c2)cc1,39*,1,-1,0,3
COc1cc(NC(=O)c2cc(-c3cccnc3)nc3ccc(Br)cc23)cc(OC)c1,63*,6,.,0,1
CN(c1ccccc1)S(=O)(=O)c1cc(C(=O)Nc2ccccc2N2CCOCC2)ccc1Cl,-7,6,1,.,.
CCSc1ccc(C(=O)Nc2ccc(Br)cn2)cc1[N+](=O)[O-],19*,-5,3,1,-7
C=CCn1c(SCC(=O)Nc2ncc(Cc3ccc(Br)cc3)s2)nnc1-c1ccncc1,37*,1,6,-1,5
Cc1cccc(-n2nnnc2SCC(=O)N(CC(C)C)c2c(N)n(CC(C)C)c(=O)[nH]c2=O)c1,32*,3,0,-1,6
COc1ccc(C(=O)Nc2ccc(C(=O)N3CCC(C)CC3)cc2)cc1OC,-9,7,2,-2,.
O=C(COc1ccc(/C=N/NC(=O)c2ccccc2O)cc1)Nc1ccc([N+](=O)[O-])cc1,24*,-3,2,0,-3
O=C(CSc1nnc(NC(=O)c2ccco2)s1)Nc1ccc(F)cc1,19*,-2,5,1,-5
O=C1C=C(c2ccc(F)c(Cl)c2)C[C@@H](c2ccc(F)cc2)C1,-12,0,0,0,.
O=C(Oc1coc(CSc2nnc(NC(=O)C3CC3)s2)cc1=O)c1ccccc1,23*,-1,4,0,-11
COc1ccc(-c2sc3ccccc3c2-c2ccc(OCCN3CCCCC3)cc2)cc1,?,-5,3,1,.
Clc1ccc(Cn2cc(/C=N/n3cnnc3)c3ccccc32)c(Cl)c1,25*,23,-2,0,3
COc1cccc(CN2CC(C(=O)N3CCOCC3)CCC2=O)c1 (stereo not drawn),-4,-6,-4,1,.
Cc1cc(C)c(NC(=O)Nc2ccccc2C)c(Cl)c1,20*,7,-3,?,2
Cc1cccc2sc(NNC(=O)c3ccc(S(=O)(=O)N4CC(C)CC(C)C4)cc3)nc12 (stereo not drawn),-1,48*,5,0,.
NC(=O)c1cc(C(=O)c2ccccc2Cl)c[nH]1,1,0,3,0,.
CN(C)CCN(C(=O)c1ccc(Br)s1)c1nc2cc3c(cc2s1)OCCO3,19*,-5,1,-1,2
CC(c1ccccc1)N(NC(=O)C(O)(c1ccccc1)c1ccccc1)C(=O)c1ccccc1 (stereo not drawn),38*,6,.,0,1
CC(=O)c1cc2c(cc1N/C(=N/S(=O)(=O)c1ccc(Br)cc1)c1ccccc1)OCO2,62*,-5,4,0,-1
CC1N(C)c2cc(NC(=O)c3ccco3)c(P(=O)(Nc3ccc([N+](=O)[O-])cc3)N3CCOCC3)cc2C1(C)C (stereo not drawn),?,24,5,-1,.
SMILES,dFosB act-1,Beta2AR agonist,Dyrk1A ADPGlo,Bfl-1 A1 inh,dFosB act-2
CCn1c(SCC(=O)Nc2ccc(-c3nc4ccc(C)cc4s3)cc2)nnc1-c1ccccc1,.,.,.,0,.
COC(=O)c1cc(S(=O)(=O)NCC2CCN(CCc3ccc(OC)cc3)CC2)c[nH]1,-3,1,-2,2,.
CS(=O)(=O)c1ccc(Cl)c(NC(=O)CNC(=O)c2ccc3c(c2)OCO3)c1,-6,-8,.,0,.
O=C(Cn1nnc2ccccc2c1=O)Nc1cccc(S(=O)(=O)N2CCOCC2)c1,1,3,1,0,.
Cc1cc(NC(=O)CSc2nc(N)c(NC(=O)c3ccccc3F)c(=O)[nH]2)no1,22*,1,-7,-1,6
O=C(Cc1csc(Nc2nc(=S)[nH]c3ccccc23)n1)NCCCN1CCN(c2ccccc2F)CC1,20*,6,1,1,3
CCOC(=O)[C@@H]1[C@H]2COc3ccc(Br)cc3[C@@H]2N2C(=O)N(c3ccc(F)cc3)C(=O)[C@]12C,6,16,4,-1,.
